ERAP1 inh: ERAP1 (human) enzyme inhibition; Q9NZ08; recombinant ERAP1, Leu-AMC fluorescence, 60 min; inhibition, % at 10.7 µM; hit rate 0.15% among 340,000;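 active means mean replicate inhibition of at least 30%, or all replicates individually reaching that 30% level; inactive means mean below 30% and not every replicate reaching it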;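 further: 0% = neutral control wells and 100% = L-leucinethiol positive control wells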
Target sequence (Q9NZ08 whole entry, looked up): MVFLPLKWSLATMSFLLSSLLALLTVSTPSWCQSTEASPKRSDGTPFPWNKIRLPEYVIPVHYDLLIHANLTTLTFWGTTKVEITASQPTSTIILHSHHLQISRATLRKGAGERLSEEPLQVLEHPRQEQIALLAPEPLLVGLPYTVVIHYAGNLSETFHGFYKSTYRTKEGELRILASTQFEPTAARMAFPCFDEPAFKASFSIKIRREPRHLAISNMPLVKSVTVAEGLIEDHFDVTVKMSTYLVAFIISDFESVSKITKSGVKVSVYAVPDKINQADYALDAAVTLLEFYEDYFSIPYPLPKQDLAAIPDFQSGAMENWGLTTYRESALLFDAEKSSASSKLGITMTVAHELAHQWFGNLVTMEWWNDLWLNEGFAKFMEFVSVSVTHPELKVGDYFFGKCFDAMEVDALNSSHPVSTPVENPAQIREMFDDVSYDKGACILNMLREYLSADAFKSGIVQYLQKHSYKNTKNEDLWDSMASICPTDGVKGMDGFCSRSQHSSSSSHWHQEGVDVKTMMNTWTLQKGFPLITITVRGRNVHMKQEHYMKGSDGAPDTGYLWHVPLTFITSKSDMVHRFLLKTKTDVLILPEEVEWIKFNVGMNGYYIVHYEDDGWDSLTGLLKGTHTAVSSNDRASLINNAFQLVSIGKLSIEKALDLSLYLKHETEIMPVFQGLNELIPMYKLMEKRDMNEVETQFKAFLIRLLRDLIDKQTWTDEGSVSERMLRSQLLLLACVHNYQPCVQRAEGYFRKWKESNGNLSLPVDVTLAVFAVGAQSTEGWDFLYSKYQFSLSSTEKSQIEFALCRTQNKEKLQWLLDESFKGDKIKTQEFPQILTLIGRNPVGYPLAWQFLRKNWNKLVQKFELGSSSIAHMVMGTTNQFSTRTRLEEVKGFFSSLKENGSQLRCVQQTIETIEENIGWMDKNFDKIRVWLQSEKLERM
PGC1a acetyl inh: modulators of PGC1a acetylation. hit rate 0.17% among 350,000. inhibition, % at 15.6 µM. AID 651687. U2OS PGC1a acetylation, AlphaScreen anti-acetyl-lysine; with virally co-expressed GCN5 acetyltransferase;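 active means every replicate shows inhibition of at least 40%; inconclusive means mean inhibition at least 40% but some replicate below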;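 further: 0% = neutral control wells and 100% = positive control wells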
DENV2 CPE: DENV2-induced cell death inhibition. AID 651640. hit rate 1.7% among 350,000. CPE inhibition, % at 9.99 µM. DENV2-infected cells, cytopathic effect rescue, plate reader; in the data active means CPE inhibition above about 20%, passing the limit was not always enough; inconclusive means no clear call, values can overlap the other calls; tested in BHK-21 cells;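 further: 0% = median of neutral control wells and 100% = median of positive control wells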
GSIS activator: GLuc luminescence reporter in INS-1E cells, primary screen for activators of glucose-dependent secretion of insulin. hit rate 0.61% among 370,000. AID 743287. activation, % at 16.6 µM. INS-1E GLuc reporter insulin secretion, 2-3 h;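 active means lowest replicate activation of at least 40%, so every replicate reaches that level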;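 further: 0% = median of neutral control wells and 100% = median of IBMX positive control wells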
CaV13 ICDI inh: Primary screen for inhibitors of IQ motif and Ca2+-dependent inactivation inhibitor domain binding in CACNA1D, Förster resonance energy transfer in living cells, …. HEK cells, CFP/YFP FRET ICDI-IQ, plate reader, 10 min; percent FRET-ratio fall versus neutral wells. inhibition, % at 12.3 µM. hit rate 0.098% among 340,000;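 active means mean replicate inhibition of at least 30% and at least 1% of replicates passing that level; inconclusive means only one of the two criteria is met; inactive means neither criterion is met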;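 further: 0% = median of the neutral control wells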
Ecoli rRNA inh: inhibits bacterial ribosomal RNA function over humanized ribosomes. E. coli WT GFP vs humanized-ribosome RFP mutants, fluorescence, 24 h; hits give low values; DMSO median 0, no signal -100. GFP signal change (wild-type ribosome), % (no concentration beside the values). hit rate 1.6% among 350,000;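 active means significant combined selectivity score with lowered wild-type GFP, culture density cut under 30%, mutant RFP and density less affected; inactive means any of these conditions unmet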
Active calls of the source: *; ? = inconclusive; . = not tested or not shown. Shown are actives, neighbours in structure and some others; about 3.2% of the full set was active somewhere.

SMILES	ERAP1 inh	PGC1a acetyl inh	DENV2 CPE	GSIS activator	CaV13 ICDI inh	Ecoli rRNA inh
CCCN1C[C@H](C)[C@@H](OC)CN(C)C(=O)c2ccc(NC(=O)c3cnccn3)cc2OC[C@@H]1C	-1.6	-2.8	9.2	3.7	.	2.2
C[C@H]1CCCCO[C@@H](CN(C)C(=O)c2ccccc2)[C@@H](C)CN([C@@H](C)CO)C(=O)c2cc(NC(=O)Nc3ccc(F)cc3)ccc2O1	-5.2	?	22.4*	-19.2	.	-2.4
CCCNC(=O)N1CCC2(CC1)CN(C(=O)CN1CCOCC1)[C@@H](CO)c1[nH]c3cc(OC)ccc3c12	-3.1	.	3.2	15.6	.	1.6
CCN(CC)c1ccc(/C=N/NC(=O)OC)c(O)c1	.	5.7	.	.	.	.
O=C(C[C@@H]1CC[C@H]2[C@@H](COC[C@@H](O)CN2Cc2ccncc2)O1)NCc1ccncc1	1.4	3.8	-7.0	5.6	.	-0.6
COCCCN(Cc1ccco1)C(=O)Cn1ncc2c([nH]c3ccccc32)c1=O	2.1	-11.1	24.9*	-3.1	-7.7	-2.5
COC(=O)CCc1cccc(CCC(=O)OC)c1	0.5	3.2	46.0*	0.7	-11.1	6.1
CC(c1nc2ccccc2[nH]1)n1c(-c2ccncc2)nc2ccccc21 (stereo not given)	2.1	.	-11.0	2.4	-10.5	-1.3
CC1C[N+](=C2C=C(N3CCOCC3)CC(C)(C)C2)CC(C)O1 (stereo not given)	55.4*	6.9	-0.8	-4.7	-5.2	10.7
C[C@H](CO)N1C[C@H](C)[C@H](CN(C)C(=O)NC2CCCC2)Oc2ncc(C#CCN(C)C)cc2C1=O	0.1	-10.2	12.4	8.0	.	4.0
Cc1ccc(C(=O)Nc2cc([N+](=O)[O-])ccc2C)cc1	8.9	2.2	.	13.6	2.5	-5.1
O=C(CCN1CCCCC1)N[C@H]1CC[C@@H](CC(=O)N2CCC(Cc3ccccc3)CC2)O[C@H]1CO	0.1	5.7	8.0	-0.2	.	4.0
COc1ccc(CN2CC3(C2)CN(C(=O)CN(C)C)[C@H](CO)c2[nH]c4cc(OC)ccc4c23)cc1	3.9	.	18.8	36.0	.	6.4
COC(=O)/C=c1/sc2n(c1=O)CCN=2	.	-1.1	.	-0.3	.	.
O=C(C[C@H]1C=C[C@H](NS(=O)(=O)c2cccc(F)c2)[C@H](CO)O1)NCc1ccc2c(c1)OCO2	1.4	-6.8	-2.3	-3.9	.	5.0
Cc1ccc(S(=O)(=O)Nc2ccc3c(c2)C(=O)N([C@@H](C)CO)C[C@@H](C)[C@H](CN(C)S(=O)(=O)c2c(C)noc2C)OCCCC[C@@H](C)O3)cc1	-1.9	-26.6	2.2	0.8	.	-0.1
O=C(Nc1ccc(N2CCOCC2)cc1)c1ccc([N+](=O)[O-])o1	3.2	.	-4.9	-4.9	-3.3	-19.2*
CN(C)CCCN(C(=O)c1cc2cc([N+](=O)[O-])ccc2s1)c1nc2cc3c(cc2s1)OCCO3	1.7	53.6*	-5.3	-11.0	-7.2	0.2
CCCCCCCCCCCCCCCC[N+](C)(C)CCl	88.1*	-22.3	18.4	.	-6.1	-56.4
C[C@H](CO)N1C[C@H](C)[C@@H](CN(C)C(=O)C2CCC2)Oc2ncc(C#CC(C)(C)O)cc2C1=O	0.4	5.3	23.0*	13.6	.	2.7
Cc1c(CC(Cl)(Cl)Cl)c2c(n1O)CC(C)(C)CC2=O	-3.0	6.6	7.6	-49.1	-14.8	-31.6*
COc1ccc2[nH]c3c(NCCCN4CCCC4=O)ncnc3c2c1	.	-14.1	.	47.7*	-3.9	.
COc1cccc(-c2ccc3c(c2)[C@H]2[C@H](CCN2S(=O)(=O)c2ccc(F)cc2)[C@H](CO)N3C)c1	1.1	-12.3	-9.6	1.2	.	4.7
COc1ccc(Nc2nnc(-c3ccc(C(N)=O)cc3)c3ccccc23)cc1	0.2	-88.7	-3.5	-4.6	-6.7	-37.9*
COc1ccc2nc(NCCCNC(=O)c3cc(OC)c(OC)c(OC)c3)c(C#N)cc2c1	.	8.3	.	.	-0.8	.
Fc1ccccc1C1c2[nH]c3ccccc3c2CCN1CCCn1cccn1 (stereo not given)	-5.9	-22.9	31.3*	-4.6	1.1	-11.0
